Measured values: ChEMBL document CHEMBL3988442, “University of Dundee, Small-Polar-MMV Screening Library” (2021)

Target: AMP-activated protein kinase, AMPK (Homo sapiens) (UniProt P54646+O43741+P54619+Q9UGJ0+Q9Y478+Q13131+Q9UGI9)
Test: AMP-dependent Kinase enzyme assay. An in vitro enzyme assay that detects ADP turnover that is directly proportional to AMPK activity. This uses naive AMPK that is activated during the assay with MK-8722
Type: functional
Parameters: scale not given: direction of the effect not stated beside the values
Settings: 30 µM

Row | Compound | Percent Effect [%]
1 | CCCn1nnnc1CN(CC)CC1COc2ccccc2O1 (stereo not given) | 1.1
2 | Cc1cc(-c2n[nH]c3c2CN(S(=O)(=O)c2ccsc2)CC3)c(C)o1 | 4.26
3 | COc1ccc(C)c(NC(=O)NCc2ncnn2C)c1 | -3.74
4 | CN(CCn1cncc1-c1cnc(N2CCOCC2)nc1)C1CCCC1 | 12.2
5 | Cc1cc(NC(=O)C2CCN(c3nnc(C)c(C)c3C#N)CC2)no1 | -48.4
6 | CCC(C)(CC(=O)OC)NCc1noc(C)n1 (stereo not given) | 1.21
7 | N#CC1COCCN1C(=O)c1ccc2[nH]cnc2c1 (stereo not given) | -8.21
8 | CCS(=O)(=O)NCC(=O)NC1(C)CCc2ccccc2C1 (stereo not given) | -3.96
9 | CCCc1cc(N(CCOC)CC(F)F)n2ncnc2n1 | 11.5
10 | CSc1nsc(NC(=O)N(C)Cc2ccc3c(c2)OCO3)n1 | 0.417
11 | O=C(CC1CCc2ccccc21)NC1(C(=O)O)CCOCC1 (stereo not given) | -0.354
12 | Cc1nc(CNCc2ccc(OC34CCCN(CC3)C4)cc2)n[nH]1 (stereo not given) | -5.44
13 | COCC(NC(=O)c1cn2ccsc2n1)c1ccnn1C (stereo not given) | -19.1
14 | Cc1cccnc1NC(=O)c1ccc(F)c(S(=O)(=O)N2CCC2)c1 | -5.84
15 | Cc1cnc(C(=O)N2CCN(c3ncc4c(n3)CCOC4)CC2)cn1 | 15.1
16 | Cc1ccc(CNCc2cccc(NC(=O)CCN3CCOCC3)c2)s1 | -4.09
17 | COC(=O)c1cccc(S(=O)(=O)NCC(c2ccco2)N2CCCC2)c1 (stereo not given) | -6.45
18 | O=C(NCCCNc1cccnc1)c1ccc2nccn2c1 | -8.67
19 | COc1c(C2CCCN2C(=O)c2ccc(C(N)=O)s2)c(C)nn1C (stereo not given) | -4.26
20 | CN(Cc1nncn1C)C(=O)c1cc(COc2ccccc2)[nH]n1 | -7.68

Row | Compound | Percent Effect [%]
21 | CCc1oc(C(=O)NCCSc2ncn[nH]2)cc1CN1CCCC1 | 1.9
22 | O=c1cc(N2CCCC2)cnn1Cc1noc(C2CCCO2)n1 (stereo not given) | -1.31
23 | Cc1ccc(-c2noc(C3CCN3C(=O)c3cc[nH]n3)n2)s1 (stereo not given) | 16
24 | CCC[C@@H]1CN(Cc2ccc(C(F)(F)F)nc2)C[C@H]1C(=O)O | -4.32
25 | Cc1cnc(C(=O)N2CC(=O)N(c3ccccc3Cl)CC2C)cn1 (stereo not given) | 12.5
26 | CCCOC1CCCN(c2ncnc3c2CCN(C(=O)C2CC2)C3)C1 (stereo not given) | 3.46
27 | CN1CCCC(CNC(=O)CN(C)S(=O)(=O)c2cccnc2)C1 (stereo not given) | -10.7
28 | CC(C)CN(CC(F)(F)F)S(=O)(=O)c1cc(C(N)=O)n(C)c1 | -3.17
29 | O=C(Nc1cn[nH]c1)NC1CCN(c2ccccc2OC(F)F)C1 (stereo not given) | -1.4
30 | COc1ccccc1-c1cccc(C2CCCN(C3CCOCC3)C2)n1 (stereo not given) | -7.08
31 | COCc1nc(C2CC2)nn1-c1cc(Cl)ccc1OC | -8.6
32 | O=C(CCc1nc(-c2cccnc2)no1)NCC1CCN(C2CC2)C1 (stereo not given) | -2.6
33 | CCCN1CCC(N(C)C(=O)c2cc(C)nc3cc(F)ccc23)CC1 | -6.76
34 | CCn1nc(C)c(C(=O)N2C[C@@H](CN(C)CCOC)[C@@H](CO)C2)c1C | -7.64
35 | Nc1nccnc1C(=O)NC1CCN(Cc2ccccc2)C1 (stereo not given) | 7.89
36 | CN(CCc1ncnn1C1Cc2ccccc2C1)C1CCS(=O)(=O)C1 (stereo not given) | -4.47
37 | Fc1ccc(OCCCNC2=NCCN2)cc1 | -0.85
38 | Cc1cc(C(=O)NCCC2CCN(C)CC2)ccc1N(C)S(C)(=O)=O | 6.31
39 | Cn1ccnc1-c1cnn(CC(=O)Nc2ccnn2C)c1 | -2.32
40 | O=C(CCOc1ccc(Cl)cc1)NCCCn1cccn1 | -3.71
